Source: ChEMBL document CHEMBL3988442, “University of Dundee, Small-Polar-MMV Screening Library” (2021)
About 13,000 (27%) of roughly 48,000 compounds showed an effect of 50% or more. Some of the results follow.

These compounds were tested on Wolbachia pipientis (assay: Anti-Wolbachia Cell-Based Screen). Settings: 5 µM.
Format: functional
Design: scale not given: in the data most compounds retested in dose-response had high values

Row | SMILES | Percent Effect
1 | CN(CCc1ccc(F)cc1)Cc1nc2c(cnn2C)c(=O)[nH]1 | 17.64%
2 | Cc1[nH]c2c(F)cccc2c1CC(=O)N1CCN(C2CCSCC2)CC1 | -2.752%
3 | CCc1ccccc1OCCNCCc1c[nH]cn1 | -3.829%
4 | O=C(O)C(F)(F)F.O=C(O)C(F)(F)F.O=S(=O)(C1CC1)N1CCC2(CC1)CN(Cc1ccccn1)CCO2 | 101%
5 | Cc1cc(CN2C[C@H]3CC[C@@H]2CN(Cc2[nH]cnc2C)C3)on1 | 1.495%
6 | Fc1cnc(N2CCOCC3(CCCNC3)C2)nc1 (stereo not drawn) | -3.763%
7 | CCc1ncc(CN2CCC3(CCCN(CC4CCC4)C3)C2)cn1 (stereo not drawn) | 67.34%
8 | CO[C@@H]1CN(Cc2scnc2C)[C@@H]2CCCO[C@@H]21.O=C(O)C(F)(F)F.O=C(O)C(F)(F)F | -11.47%
9 | Cc1cc(N(C)C)nc(C2CCCNC2)n1.Cl (stereo not drawn) | 130.2%
10 | O=C(O)C(F)(F)F.O=C(O)C(F)(F)F.OCCN1CC2(CCN(c3ccccc3)C2)C1 | 6.244%
11 | CC(C)c1nc(CC(=O)N2CCN(C)CC2c2ccccc2)cs1 (stereo not drawn) | 13.34%
12 | COCCn1cc(C(=O)NCCS(N)(=O)=O)c2ccccc21 | 11.42%
13 | Cc1ccccc1CC(=O)N1C[C@H]2CC[C@@H]1CN(Cc1cccnc1)C2 | 5.499%
14 | Cc1ccc(C(=O)N2C[C@H]3CNC[C@H]3C2)cn1 | 11.13%
15 | Cc1ccc2c(c1)C(NC1CC1)CC21CCNCC1.Cl (stereo not drawn) | 121%
16 | CC(C)(O)CNc1ccc(C#N)c(C(F)(F)F)c1 | 7.337%
17 | CCn1ncc(CN2CCCC(C(=O)c3ccc(Cl)cc3)C2)c1C (stereo not drawn) | -8.229%
18 | CC[C@H]1CN2CC[C@H]1C[C@@H]2CNC(=O)Nc1cc(OC)cc(OC)c1 | -7.573%
19 | CC(C)c1nccc([C@H]2C[C@@H]3CCN(Cc4ccoc4)C[C@H]3O2)n1 | -1.768%
20 | Fc1cccnc1N1CCOCC2(CCCNC2)C1 (stereo not drawn) | -2.668%
21 | Cl.O=C(C1CCC1)N1CCC2(CCNCC2)C1 | -22.91%

Row | SMILES | Percent Effect
22 | CCN(Cc1cccnc1)CC1CCCO1 (stereo not drawn) | -10.66%
23 | COc1ccc(CNC(C)Cn2cccn2)cc1F (stereo not drawn) | 80.61%
24 | CN(C)c1nccc(N2CCO[C@H]3CN(Cc4ccco4)C[C@H]32)n1 | 68.55%
25 | COCCn1c(C(=O)NC(C(N)=O)C(C)C)cc2ccccc21 (stereo not drawn) | -3.087%
26 | O=C(O)C(F)(F)F.O=C(O)C(F)(F)F.O=C1N(c2cncnc2)CCC12CCCN(Cc1ccccn1)C2 (stereo not drawn) | -2.82%
27 | CCc1nc(CN2CCCN(C(=O)Cc3cccs3)CC2)cs1 | -3.679%
28 | COc1ccc(C(=O)C2CCCN(Cc3ccncc3)C2)c(OC)c1 (stereo not drawn) | -2.027%
29 | CCN1CCC2(CC1)C(=O)Nc1ccc(C(=O)NC)cc12.O=C(O)C(F)(F)F | 117.8%
30 | CSc1ncc(CN2C[C@H]3CC[C@@H]2CN(C2CCOCC2)C3)cn1 | -8.939%
31 | Cc1noc(C)c1CN1CCOC2(CCCN(c3nccs3)C2)C1 (stereo not drawn) | -30.09%
32 | Cl.NC(CC1CCCCC1)c1ccccc1 (stereo not drawn) | -2.613%
33 | COc1ncccc1CN1CC[C@H]2O[C@@H](c3nnc(C)o3)CC[C@H]21 | -10.73%
34 | CC[C@@H]1N(Cc2ccncc2)CCC[C@]12CCC(=O)N2C.O=C(O)C(F)(F)F.O=C(O)C(F)(F)F | 105.4%
35 | CCCN(CC)c1cc(C2CCNCC2)nc(C)n1 | 112.1%
36 | Cc1cc(NC2CC3(CCN(Cc4ncccc4F)C3)C2)ncn1 (stereo not drawn) | 100.5%
37 | O=C(C1CCC1)N1CCN(Cc2cccnc2)[C@H]2CS(=O)(=O)C[C@H]21 | -3.397%
38 | CCN1CCN(C)C(=O)C12CCN(C(=O)Cc1ccccn1)CC2.O=C(O)C(F)(F)F | 105.5%
39 | CC(C)[C@@H]1CN(C(=O)C2(c3ccccc3)CCN(C)CC2)C[C@H]1N(C)C | -1.656%
40 | c1ccc(COC[C@@]23CCC[C@@H]2CN(Cc2ccccn2)C3)nc1 | -0.5697%
41 | CCN1CCN(C(=O)c2cn(Cc3ccccc3)c3ncccc23)CC1 | 118.7%
42 | Cc1ccccc1C1(CN)CCCCC1 | 0.8163%

Row | SMILES | Percent Effect
43 | O=C(O)C(F)(F)F.O=C(O)C(F)(F)F.O=C1N(c2cccnc2)CCC12CCCN(Cc1ccoc1)C2 (stereo not drawn) | -1.124%
44 | CCN1CCC2(COCc3c(C)nc(N(C)C)nc32)C1 (stereo not drawn) | 108.4%
45 | COc1ccc(F)cc1C(=O)C1CCCN(Cc2cnc(C)s2)C1 (stereo not drawn) | -11.09%
46 | CCS(=O)(=O)N1CCc2c(COCCN(C)C)cncc2C1.O=C(O)C(F)(F)F.O=C(O)C(F)(F)F | 97.71%
47 | COc1ccc(Cl)cc1CC(=O)N1CCN(CC(C)O)CC1 (stereo not drawn) | 112.2%
48 | Cc1csc([C@H]2C[C@@H]3CCN(Cc4cc(C)on4)C[C@H]3O2)n1 | 115.5%
49 | CNc1ncc(CN(C)c2ncnc3onc(C)c23)cn1 | 70.58%
50 | CCCN1CCN(C(=O)c2cccc(C)n2)[C@H]2CS(=O)(=O)C[C@H]21 | -6.939%
51 | Cc1cccc(CN2C(=O)C[C@@H]3[C@@H]2CCN3Cc2ccsc2)n1.O=C(O)C(F)(F)F.O=C(O)C(F)(F)F | 96.12%
52 | O=C(NCCc1ccncc1)[C@H]1CC[C@@H]2[C@@H](CCN2C2CCC2)O1 | -5.975%
53 | FC1(F)CCNCC12CCN(c1cccnc1)C2.O=C(O)C(F)(F)F.O=C(O)C(F)(F)F (stereo not drawn) | -21.44%
54 | Cc1[nH]c2c(C)cccc2c1CC(=O)N(C)CCN(C)C.O=C(O)CC(O)(CC(=O)O)C(=O)O | 103%
55 | CN(C)CCN(C)C(=O)Cc1ccc2c(c1)OCCO2.O=C(O)CC(O)(CC(=O)O)C(=O)O | 107.5%
56 | O=C1NCc2ccccc2CC12CCN(Cc1ccncc1Cl)C2 (stereo not drawn) | 100.7%
57 | CO[C@@H]1CC[C@H]2[C@H]1OCCN2CC1CCOCC1.O=C(O)C(F)(F)F | 4.293%
58 | CN(C)[C@@H]1CN(C(=O)Cc2cccs2)[C@@H]2CCCO[C@H]12.O=C(O)C(F)(F)F | 115.4%
59 | CN(C)C(=O)CN1CCO[C@H]2CN(c3ccccn3)C[C@H]21 | -17.61%
60 | Cl.NC1(c2nc(C(F)(F)F)cc(=O)[nH]2)CCCC1 | -15.07%
61 | Cl.O=C(N[C@H]1CN[C@H]2CCCO[C@H]21)c1cscn1 | 6.195%
62 | CN1CCN(Cc2ccco2)Cc2cccnc21 | 10.4%
63 | CCCN1CCN(Cc2nccn2CC)C(C)C1 (stereo not drawn) | -20.72%

Row | SMILES | Percent Effect
64 | O=C(N1CCOCC1)[C@@]12CCO[C@@H]1CCN(Cc1ccncc1)C2.O=C(O)C(F)(F)F.O=C(O)C(F)(F)F | 97.63%
65 | Cc1noc(C)c1CN1CCO[C@H]2CN(CC3CC3)C[C@H]21.O=C(O)C(F)(F)F.O=C(O)C(F)(F)F | -4.425%
66 | CNC(=O)[C@@H]1[C@H]2CNCCN2C[C@H]1c1ccccc1 | 84.83%
67 | Cl.O=C(NCC1CCC2(CCNCC2)O1)C1CC1 (stereo not drawn) | -17.62%
68 | CC[C@H]1CN2CC[C@H]1C[C@@H]2CNCc1ccc(N(C)C)cc1 | 11.9%
69 | Cc1c(CN2CCCC(C(=O)c3ccccc3)C2)cc(C#N)n1C (stereo not drawn) | -33.94%
70 | Cc1ccc(CN2C[C@H]3OC(=O)N(Cc4ccccn4)[C@H]3C2)o1 | 4.449%
71 | Cc1cnc(N2CCOC3(CCCN(C)C3)C2)nc1.O=C(O)C(F)(F)F (stereo not drawn) | -2.261%
72 | Cl.Cl.Cn1cc(C(=O)NCc2cncc3c2CCNC3)cn1 | 102.3%
73 | CN(C)c1nccc(N(C)C2CCN(CC3CCOC3)CC2)n1 (stereo not drawn) | -1.947%
74 | CN1CCN(c2ccc(F)cc2C(N)=O)CC1 | 129.8%
75 | COc1ccc(CCN)cc1-c1ccc(O)cc1 | -1.441%
76 | COc1ncnc(N)c1CNCCc1ccccc1 | 127.7%
77 | CCn1ccnc1CN1CCCN(C(=O)Cc2ccc(C)cc2)CC1 | 110.8%
78 | Cc1nc(NCc2ccco2)nc2c1COCC21CCNC1.O=C(O)C(F)(F)F (stereo not drawn) | -14.58%
79 | CNc1cc(C2CCCNC2)nc(C)n1.Cl.Cl (stereo not drawn) | 69.51%
80 | COCCN1CCC2(C1)CN(c1ncc(F)cn1)C2.O=C(O)C(F)(F)F | 4.032%
81 | O=S(=O)(c1ccccc1)N1C[C@@H]2CCN[C@@H]2C1 | -39.01%
82 | CCNC(=O)[C@H]1CN(Cc2ccccc2)C[C@@H]1C(=O)c1ccccc1 | 155%
83 | O=C(O)C(F)(F)F.O=C(O)C(F)(F)F.O=C1CC2(CCN(Cc3ccccn3)C2)CN1c1cccnc1 (stereo not drawn) | 1.703%
